According to PubChem BioAssay (Tox21):
Activity calls are given as the source filed them. A call without a number means that no potency is given here. Unless noted, calls follow the shape of the dose curve; as a rule, active = well fitted curve in the direction sought with a large enough effect in the repeat runs; inconclusive = weak or mixed curves; inactive = no such curve, though single readings can be large; an effect the other way counts as inactive or inconclusive.

How the values were obtained:
[1] = qHTS assay to identify small molecule antagonists of the thyroid receptor (TR) signaling pathway - cell viability counter screen (AID 743064); also: nearly all actives have a fitted effect of over 50% in size; also: potency is read from the fitted curve at half-maximal effect
How it was run: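 CellTiter-Fluor readout, 30 min at 37 °C/5% CO2, following 23.5 h incubation of GH3.TRE-Luc cells with test compound and 1 nM T3 (final).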

[2] = qHTS assay to identify small molecule antagonists of the thyroid receptor (TR) signaling pathway (AID 743065); also: nearly all actives have a fitted effect of over 55% in size; also: potency is read from the fitted curve at half-maximal effect
How it was run: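 Antagonism measured as loss of luciferase signal in GH3 cells stably carrying a TRE-luciferase reporter, co-treated with compound and T3 (1 nM final) for 23.5 h at 37 C. Viability was read in the same well by CellTiter-Fluor.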

[3] = test system: thyroid hormone receptor (rat, GH3 cells); assay: qHTS assay to identify small molecule agonists of the thyroid receptor (TR) signaling pathway (AID 743066; calls by dose curve)
[4] = qHTS assay to identify small molecule antagonists of the estrogen receptor alpha (ER-alpha) signaling pathway - cell viability counter screen (AID 743074; calls by dose curve;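 also: HEK293 cells carrying ER-alpha-UAS-bla reporter stimulated with 17beta-estradiol; nearly all actives have a fitted effect of over 45% in size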)
[5] = qHTS assay to identify small molecule antagonists of the estrogen receptor alpha (ER-alpha) signaling pathway using the BG1 cell line - cell viability counter screen (AID 743081);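 also: compound given together with 17beta-estradiol as the ER stimulus; series mostly up to about 70 µM; nearly all actives have a fitted effect of over 45% in size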
Aromatase (Homo sapiens) = Aromatase (Homo sapiens) (UniProt P11511); assay: qHTS assay to identify aromatase inhibitors (AID 743083); also: series mostly up to about 70 µM; nearly all actives have a fitted effect of over 55% in size
Chain of Aromatase (Homo sapiens) (P11511 whole entry, looked up): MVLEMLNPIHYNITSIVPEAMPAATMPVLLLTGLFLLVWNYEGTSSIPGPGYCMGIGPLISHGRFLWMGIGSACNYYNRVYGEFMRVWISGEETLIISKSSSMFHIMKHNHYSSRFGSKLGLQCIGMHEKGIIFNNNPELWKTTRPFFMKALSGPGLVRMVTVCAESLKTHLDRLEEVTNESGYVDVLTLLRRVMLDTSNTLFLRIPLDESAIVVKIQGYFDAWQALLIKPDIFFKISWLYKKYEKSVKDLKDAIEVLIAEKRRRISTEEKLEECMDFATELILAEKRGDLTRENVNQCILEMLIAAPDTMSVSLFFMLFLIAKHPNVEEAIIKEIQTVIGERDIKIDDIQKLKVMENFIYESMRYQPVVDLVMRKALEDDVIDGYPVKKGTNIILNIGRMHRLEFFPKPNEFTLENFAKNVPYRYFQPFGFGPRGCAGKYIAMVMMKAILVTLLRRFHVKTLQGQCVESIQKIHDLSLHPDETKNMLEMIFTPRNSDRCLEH

[6] = biological target: Estrogen receptor (Homo sapiens) (UniProt P03372); assay: qHTS assay to identify small molecule antagonists of the estrogen receptor alpha (ER-alpha) signaling pathway (AID 743069; active = well fitted curve in the direction sought with a large enough effect in the signal ratio in the repeat runs, not every such curve was filed as active; inconclusive = weak or mixed curves, or effect the other way; inactive = no such curve, though single readings can be large or run the other way; the % refers to the signal ratio; also: potency is read from the fitted curve at half-maximal effect)
Chain of Estrogen receptor (Homo sapiens) (P03372 whole entry, looked up): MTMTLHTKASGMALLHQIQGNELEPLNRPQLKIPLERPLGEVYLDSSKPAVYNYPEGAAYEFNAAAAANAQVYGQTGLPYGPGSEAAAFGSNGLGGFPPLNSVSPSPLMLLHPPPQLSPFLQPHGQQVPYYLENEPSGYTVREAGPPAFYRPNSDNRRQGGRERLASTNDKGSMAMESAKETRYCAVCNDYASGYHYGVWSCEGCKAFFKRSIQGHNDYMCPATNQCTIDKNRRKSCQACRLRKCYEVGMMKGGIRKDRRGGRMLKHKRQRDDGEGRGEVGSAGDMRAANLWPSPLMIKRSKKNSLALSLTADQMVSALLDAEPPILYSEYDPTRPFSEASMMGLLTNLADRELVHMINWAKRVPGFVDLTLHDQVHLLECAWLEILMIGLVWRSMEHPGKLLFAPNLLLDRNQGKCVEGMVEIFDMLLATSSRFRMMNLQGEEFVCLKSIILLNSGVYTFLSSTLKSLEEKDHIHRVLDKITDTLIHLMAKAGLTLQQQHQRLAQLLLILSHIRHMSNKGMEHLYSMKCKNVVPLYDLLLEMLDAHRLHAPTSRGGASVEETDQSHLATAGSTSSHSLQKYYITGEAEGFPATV
How it was run: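 ER-alpha-UAS-bla GripTite HEK293 line; 2% charcoal-stripped FBS overnight; plated, 4 hr 37C/5% CO2; cpd in DMSO + 17beta-estradiol, 18 hr 37C; LiveBLAzer B/G FRET substrate 2 hr RT; fluorescence intensity.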

[7] = biological target: Estrogen receptor (Homo sapiens) (UniProt P03372); assay: qHTS assay to identify small molecule agonists of the estrogen receptor alpha (ER-alpha) signaling pathway (AID 743075; calls by dose curve;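 also: HEK293 GripTite cells with ER-alpha and UAS-driven beta-lactamase reporter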; also: potency is read from the fitted curve at half-maximal effect)
[8] = biological target: Estrogen receptor (Homo sapiens) (UniProt P03372); assay: qHTS assay to identify small molecule agonists of the estrogen receptor alpha (ER-alpha) signaling pathway using the BG1 cell line (AID 743079); also: nearly all actives have a fitted effect of over 20% in size; also: potency is read from the fitted curve at half-maximal effect
[9] = qHTS assay to identify small molecule antagonists of the estrogen receptor alpha (ER-alpha) signaling pathway using the BG1 cell line (AID 743080; calls by dose curve;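 also: BG1 cells stimulated with 17beta-estradiol alongside compound; series mostly up to about 70 µM; nearly all actives have a fitted effect of over 25% in size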)
How it was run: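 Readout is ONE-Glo luminescence, taken 30 min at room temperature after reagent addition, preceded by a CellTiter-Fluor viability read; BG1-Luc-4E2 cells had received compound and 17beta-estradiol for 21.5 h at 37 C.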

Compound	Potency [1]	Potency [2]	Potency [3]	outcome [4]	outcome [5]	Potency (Aromatase (Homo sapiens))	Potency [6]	Potency [7]	Potency [8]	Potency [9]
Cc1cc(C)c(NC(=O)CN(CC(=O)O)CC(=O)O)c(C)c1Br	inactive	inactive	inactive	inactive	inactive	inactive	–	–	–	–
NC(CS)C(=O)O (stereo unspecified)	inactive	inactive	inactive	inactive	–	inactive	–	–	–	–
CC(O)CN(CCCN(C)C)CCCN(C)C (stereo unspecified)	inactive	inactive	inactive	–	inactive	–	–	–	–	–
C#CC(O)C(CC)CCCC (stereo unspecified)	inactive	inactive	inactive	inactive	inactive	inactive	–	–	–	–
CCCc1ccccc1O	inactive	inactive	inactive	inactive	inactive	inactive	–	–	–	–
COc1cc(C)cc(O)c1	inactive	inactive	inactive	inactive	inactive	inactive	–	–	–	–
CC(C)CCCC(C)CCCC(C)CCCCC(C)CCCC(C)CCCC(C)C (stereo unspecified)	inactive	inactive	inactive	inactive	inactive	inactive	–	–	–	–
CCCCC1CCCCC(=O)O1 (stereo unspecified)	inactive	inactive	–	inactive	inactive	inactive	inactive	inactive	inactive	inactive
Cc1nc(-c2ccc(OCC(C)C)c(C#N)c2)sc1C(=O)O	inactive	13.3 µM (active)	inactive	–	inactive	inactive	–	inactive	–	–
NS(=O)(=O)c1cc2c(cc1C(F)(F)F)NC(Cc1ccccc1)NS2(=O)=O (stereo unspecified)	inactive	inactive	inactive	inactive	inactive	inactive	–	–	–	–
C=CC(=O)OCCCCCC	inactive	inactive	inactive	inactive	inactive	inactive	–	–	–	–
CCN1CCCC1CNC(=O)c1cc(S(N)(=O)=O)ccc1OC (stereo unspecified)	inactive	inactive	inactive	inactive	inactive	inactive	–	–	–	–
CC(C=O)Cc1ccc(C(C)C)cc1 (stereo unspecified)	inactive	inactive	inactive	inactive	inactive	inactive	–	–	–	–
C#CC(O)CCCCC (stereo unspecified)	inactive	inactive	inactive	inactive	inactive	inactive	–	–	–	–
CC(C)COC(=O)c1ccccc1O	inactive	–	inactive	inactive	inactive	–	inactive	inactive	inactive	inactive
OC1OC[C@@H](O)[C@H](O)[C@H]1O (stereo partly specified)	inactive	inactive	inactive	–	inactive	inactive	–	–	–	–

Compound	Potency [1]	Potency [2]	Potency [3]	outcome [4]	outcome [5]	Potency (Aromatase (Homo sapiens))	Potency [6]	Potency [7]	Potency [8]	Potency [9]
C=CCSCC1Nc2cc(Cl)c(S(N)(=O)=O)cc2S(=O)(=O)N1 (stereo unspecified)	inactive	inactive	inactive	inactive	inactive	inactive	–	–	–	–
CCCOCC(C)OCC(C)O (stereo unspecified)	inactive	inactive	inactive	inactive	inactive	inactive	–	–	–	–
CCCCCCCCCCCCCCC	inactive	inactive	inactive	–	inactive	–	–	–	–	–
CCN1CCN(c2cc3c(cc2F)c(=O)c(C(=O)O)cn3C2CC2)CC1	inactive	inactive	inactive	inactive	inactive	inactive	–	–	–	–
COC(=O)[C@H]1[C@H]2C[C@@H]3c4[nH]c5cc(OC)ccc5c4CCN3C[C@H]2C[C@@H](OC(=O)COc2ccc(OC)cc2)[C@@H]1OC	inactive	23.7 µM (active)	–	inactive	inactive	inactive	–	inactive	inactive	–
COc1cc(CCC(C)=O)ccc1O	inactive	inactive	inactive	inactive	inactive	inactive	–	–	–	–
CCC(=O)/C=C/c1ccc(OC)cc1	inactive	–	inactive	–	inactive	inactive	inactive	inactive	inactive	inactive
CC(C)(O)c1ccccc1	inactive	–	inactive	inactive	inactive	inactive	inactive	inactive	inactive	inactive
O=C(O)c1cccc(C(=O)O)n1	inactive	–	inactive	inactive	inactive	inactive	inactive	inactive	inactive	inactive
C(=C(c1ccccc1)c1ccccc1)c1ccccc1	inactive	–	inactive	inactive	inactive	inactive	54.9 µM [inconclusive] (active)	7.76 µM [inconclusive] (active)	2.43 µM (active)	inactive
COC(C(=O)O)c1ccccc1 (stereo unspecified)	inactive	–	inactive	–	inactive	inactive	–	–	–	–
O=C(O)C(O)[C@H](O)[C@@H](O)[C@H](O)[C@H](O)CO (stereo partly specified)	inactive	–	inactive	inactive	inactive	inactive	inactive	inactive	inactive	inactive
CCN1CCCC(OC(=O)C(c2ccccc2)c2ccccc2)C1 (stereo unspecified)	12.7 µM (active)	–	inactive	inactive	–	inactive	inactive	inactive	inactive	–
CC(C)c1ccc2oc3nc(N)c(C(=O)O)cc3c(=O)c2c1	inactive	–	inactive	inactive	inactive	inactive	–	–	–	–
NCC[C@H](O)C(=O)N[C@@H]1C[C@H](N)[C@@H](O[C@H]2O[C@H](CN)[C@@H](O)[C@H](O)[C@H]2O)[C@H](O)[C@H]1O[C@H]1O[C@H](CO)[C@@H](O)[C@H](N)[C@H]1O	inactive	–	inactive	inactive	inactive	inactive	inactive	inactive	23.7 µM (active)	inactive
